Laboratory results from the supplement of paper PMC10849652.
Targets with a hit are over-represented here; the source holds about 7,900 in all. About 0.6% of all pairs of compound and target were hits. Unmarked numbers belong to inactive results.

Tests used:
Experiment in all cases: log2 fold change, soluble protein after heating vs DMSO (PISA); higher = thermal stabilisation; K562 cells, 10 uM, 30 min; active = over 0.2 and 3.5 SD of the protein, either way, in both replicates (recomputed)
saracatinib = compound: CN1CCN(CCOc2cc(OC3CCOCC3)c3c(Nc4c(Cl)ccc5c4OCO5)ncnc3c2)CC1 [saracatinib]
Outline: (§1)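 K562 cells at 2×10^6 cells/mL were given 10 μM compound for 30 min. Aliquots then went through 3 min of heating across 48°C-58°C, were pooled, and were extracted in PBS with 0.5% NP-40 at 4°C, and the supernatant after 21,000xg for 90 min was quantified by TMTpro 16plex LC-MS/MS with channel sums equalised. Thermal stability relative to control samples, from duplicates, is given as log2 fold change.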

sotrastaurin = compound: CN1CCN(c2nc(C3=C(c4c[nH]c5ccccc45)C(=O)NC3=O)c3ccccc3n2)CC1 [sotrastaurin]
Outline: as §1

alvocidib = compound: CN1CC[C@H](c2c(O)cc(O)c3c(=O)cc(-c4ccccc4Cl)oc23)[C@H](O)C1 [alvocidib]
Outline: as §1

Tubastatin A = compound: CN1CCc2c(c3ccccc3n2Cc2ccc(C(=O)NO)cc2)C1 [Tubastatin A]
Outline: as §1

[1] = compound: CNC(=O)C1=CC=CC=C1NC2=NC(=NC=C2Cl)NC3=C(C=C(C=C3)N4CCOCC4)OC
Outline: as §1

defactinib = compound: CNC(=O)c1ccc(Nc2ncc(C(F)(F)F)c(NCc3nccnc3N(C)S(C)(=O)=O)n2)cc1 [defactinib]
Outline: as §1

rucaparib = compound: CNCc1ccc(-c2[nH]c3cc(F)cc4c3c2CCNC4=O)cc1 [rucaparib]
Outline: as §1

[2] = compound: CNc1nc(-c2ccc3c(N)n[nH]c3c2)cc(N2C[C@@H](C(=O)NC3CCCCC3)CC[C@H]2C)n1
Outline: as §1

encorafenib = compound: COC(=O)N[C@@H](C)CNc1nccc(-c2cn(C(C)C)nc2-c2cc(Cl)cc(NS(C)(=O)=O)c2F)n1 [encorafenib]
Outline: as §1

[3] = compound: COC(=O)[C@H](CCSC)NC(=O)C1=C(C=C(C=C1)NC[C@H](CS)N)C2=CC=CC=C2
Outline: as §1

[4] = compound: COC1=CC=C(C=C1)CN2C=CC3=C2C=C(C=C3)C(=O)NO
Outline: as §1

filanesib = compound: CON(C)C(=O)N1N=C(c2cc(F)ccc2F)S[C@@]1(CCCN)c1ccccc1 [filanesib]
Outline: as §1

zotarolimus = compound: CO[C@H]1C[C@@H]2CC[C@@H](C)[C@@](O)(O2)C(=O)C(=O)N2CCCC[C@H]2C(=O)O[C@H]([C@H](C)C[C@@H]2CC[C@H](n3cnnn3)[C@H](OC)C2)CC(=O)[C@H](C)/C=C(\C)[C@@H](O)[C@@H](OC)C(=O)[C@H](C)C[C@H](C)/C=C/C=C/C=C/1C [zotarolimus]
Outline: as §1

idasanutlin = compound: COc1cc(C(=O)O)ccc1NC(=O)[C@@H]1N[C@@H](CC(C)(C)C)[C@](C#N)(c2ccc(Cl)cc2F)[C@H]1c1cccc(Cl)c1F [idasanutlin]
Outline: as §1

alisertib = compound: COc1cc(Nc2ncc3c(n2)-c2ccc(Cl)cc2C(c2c(F)cccc2OC)=NC3)ccc1C(=O)O [alisertib]
Outline: as §1

[5] = compound: COc1cc2nc(-c3cc(F)ccc3O)nc(N[C@@H]3CNC[C@H]3C(C)(C)O)c2cc1OC
Outline: as §1

gefitinib = compound: COc1cc2ncnc(Nc3ccc(F)c(Cl)c3)c2cc1OCCCN1CCOCC1 [gefitinib]
Outline: as §1

[6] = compound: COc1cccc2cc(-c3nc([C@H]4CC[C@H](C(=O)O)CC4)n4ncnc(N)c34)[nH]c12
Outline: as §1

lapatinib = compound: CS(=O)(=O)CCNCc1ccc(-c2ccc3ncnc(Nc4ccc(OCc5cccc(F)c5)c(Cl)c4)c3c2)o1 [lapatinib]
Outline: as §1

pictilisib = compound: CS(=O)(=O)N1CCN(Cc2cc3nc(-c4cccc5[nH]ncc45)nc(N4CCOCC4)c3s2)CC1 [pictilisib]
Outline: as §1

Chain of UniProt Q9HB90 (Q9HB90 whole entry, looked up): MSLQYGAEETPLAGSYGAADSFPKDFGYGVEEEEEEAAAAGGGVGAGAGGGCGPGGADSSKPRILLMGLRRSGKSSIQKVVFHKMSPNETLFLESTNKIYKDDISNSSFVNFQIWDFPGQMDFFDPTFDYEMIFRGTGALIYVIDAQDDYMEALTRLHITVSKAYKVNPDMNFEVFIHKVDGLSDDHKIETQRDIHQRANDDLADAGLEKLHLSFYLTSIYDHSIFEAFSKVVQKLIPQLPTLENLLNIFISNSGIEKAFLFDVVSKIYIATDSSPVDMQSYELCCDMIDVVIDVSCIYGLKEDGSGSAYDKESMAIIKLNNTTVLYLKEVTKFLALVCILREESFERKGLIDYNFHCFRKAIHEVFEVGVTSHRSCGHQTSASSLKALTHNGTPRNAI
Chain of UniProt O95470 (O95470 whole entry, looked up): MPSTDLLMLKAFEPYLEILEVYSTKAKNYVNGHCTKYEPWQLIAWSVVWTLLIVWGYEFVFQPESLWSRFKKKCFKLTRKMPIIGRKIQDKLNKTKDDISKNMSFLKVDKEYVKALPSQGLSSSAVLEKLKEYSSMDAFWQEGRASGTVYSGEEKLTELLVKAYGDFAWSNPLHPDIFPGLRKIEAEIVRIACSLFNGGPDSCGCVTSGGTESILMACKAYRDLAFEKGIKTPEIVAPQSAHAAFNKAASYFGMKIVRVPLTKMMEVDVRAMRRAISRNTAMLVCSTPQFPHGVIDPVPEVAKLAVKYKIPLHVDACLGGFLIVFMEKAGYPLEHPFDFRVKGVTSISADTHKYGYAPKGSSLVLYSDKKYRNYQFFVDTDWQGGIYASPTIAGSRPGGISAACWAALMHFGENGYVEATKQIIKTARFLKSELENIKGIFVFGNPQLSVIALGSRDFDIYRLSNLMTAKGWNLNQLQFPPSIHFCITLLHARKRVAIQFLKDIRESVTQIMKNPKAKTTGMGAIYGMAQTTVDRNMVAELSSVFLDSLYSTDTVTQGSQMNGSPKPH
Chain of UniProt Q15050 (Q15050 whole entry, looked up): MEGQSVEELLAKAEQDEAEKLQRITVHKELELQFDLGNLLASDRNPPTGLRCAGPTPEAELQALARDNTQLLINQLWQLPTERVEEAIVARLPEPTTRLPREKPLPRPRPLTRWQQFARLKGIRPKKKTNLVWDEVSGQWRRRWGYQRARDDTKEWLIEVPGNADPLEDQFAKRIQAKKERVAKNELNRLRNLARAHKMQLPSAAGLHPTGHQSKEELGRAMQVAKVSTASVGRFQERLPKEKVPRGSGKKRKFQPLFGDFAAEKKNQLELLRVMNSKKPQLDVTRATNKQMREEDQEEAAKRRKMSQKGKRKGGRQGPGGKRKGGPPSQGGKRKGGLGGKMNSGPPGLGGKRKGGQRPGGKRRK
Chain of UniProt Q5T160 (Q5T160 whole entry, looked up): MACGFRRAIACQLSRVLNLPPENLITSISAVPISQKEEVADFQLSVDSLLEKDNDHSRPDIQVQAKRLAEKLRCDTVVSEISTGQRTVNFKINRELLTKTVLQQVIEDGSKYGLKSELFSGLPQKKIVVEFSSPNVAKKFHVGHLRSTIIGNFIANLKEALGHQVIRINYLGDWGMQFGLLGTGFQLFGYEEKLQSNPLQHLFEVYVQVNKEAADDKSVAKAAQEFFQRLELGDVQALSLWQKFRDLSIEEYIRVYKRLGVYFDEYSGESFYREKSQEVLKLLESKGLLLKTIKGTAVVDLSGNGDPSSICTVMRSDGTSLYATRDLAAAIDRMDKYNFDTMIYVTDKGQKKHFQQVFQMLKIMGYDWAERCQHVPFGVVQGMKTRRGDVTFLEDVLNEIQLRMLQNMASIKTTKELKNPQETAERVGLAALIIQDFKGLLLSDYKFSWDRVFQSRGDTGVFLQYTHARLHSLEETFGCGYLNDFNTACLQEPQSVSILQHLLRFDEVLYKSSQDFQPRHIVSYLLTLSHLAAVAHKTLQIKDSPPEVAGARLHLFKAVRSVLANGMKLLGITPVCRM
Chain of UniProt Q99496 (Q99496 whole entry, looked up): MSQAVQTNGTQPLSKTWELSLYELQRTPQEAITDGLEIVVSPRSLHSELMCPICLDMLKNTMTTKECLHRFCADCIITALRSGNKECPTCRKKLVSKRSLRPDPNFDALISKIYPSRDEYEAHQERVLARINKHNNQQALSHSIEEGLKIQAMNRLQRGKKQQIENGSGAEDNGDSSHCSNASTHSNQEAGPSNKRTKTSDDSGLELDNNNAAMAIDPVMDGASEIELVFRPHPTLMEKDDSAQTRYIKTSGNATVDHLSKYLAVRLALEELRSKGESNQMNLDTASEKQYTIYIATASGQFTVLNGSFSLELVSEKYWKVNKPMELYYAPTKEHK
Chain of UniProt O43819 (O43819 whole entry, looked up): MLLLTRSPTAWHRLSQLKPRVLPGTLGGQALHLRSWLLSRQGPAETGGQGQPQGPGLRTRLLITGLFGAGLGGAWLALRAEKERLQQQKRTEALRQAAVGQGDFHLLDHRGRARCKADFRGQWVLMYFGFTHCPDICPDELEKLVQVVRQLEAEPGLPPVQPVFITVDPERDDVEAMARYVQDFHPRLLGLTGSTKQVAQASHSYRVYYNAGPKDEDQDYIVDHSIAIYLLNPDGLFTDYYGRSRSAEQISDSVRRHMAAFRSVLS
Chain of UniProt Q8WZA2 (Q8WZA2 whole entry, looked up): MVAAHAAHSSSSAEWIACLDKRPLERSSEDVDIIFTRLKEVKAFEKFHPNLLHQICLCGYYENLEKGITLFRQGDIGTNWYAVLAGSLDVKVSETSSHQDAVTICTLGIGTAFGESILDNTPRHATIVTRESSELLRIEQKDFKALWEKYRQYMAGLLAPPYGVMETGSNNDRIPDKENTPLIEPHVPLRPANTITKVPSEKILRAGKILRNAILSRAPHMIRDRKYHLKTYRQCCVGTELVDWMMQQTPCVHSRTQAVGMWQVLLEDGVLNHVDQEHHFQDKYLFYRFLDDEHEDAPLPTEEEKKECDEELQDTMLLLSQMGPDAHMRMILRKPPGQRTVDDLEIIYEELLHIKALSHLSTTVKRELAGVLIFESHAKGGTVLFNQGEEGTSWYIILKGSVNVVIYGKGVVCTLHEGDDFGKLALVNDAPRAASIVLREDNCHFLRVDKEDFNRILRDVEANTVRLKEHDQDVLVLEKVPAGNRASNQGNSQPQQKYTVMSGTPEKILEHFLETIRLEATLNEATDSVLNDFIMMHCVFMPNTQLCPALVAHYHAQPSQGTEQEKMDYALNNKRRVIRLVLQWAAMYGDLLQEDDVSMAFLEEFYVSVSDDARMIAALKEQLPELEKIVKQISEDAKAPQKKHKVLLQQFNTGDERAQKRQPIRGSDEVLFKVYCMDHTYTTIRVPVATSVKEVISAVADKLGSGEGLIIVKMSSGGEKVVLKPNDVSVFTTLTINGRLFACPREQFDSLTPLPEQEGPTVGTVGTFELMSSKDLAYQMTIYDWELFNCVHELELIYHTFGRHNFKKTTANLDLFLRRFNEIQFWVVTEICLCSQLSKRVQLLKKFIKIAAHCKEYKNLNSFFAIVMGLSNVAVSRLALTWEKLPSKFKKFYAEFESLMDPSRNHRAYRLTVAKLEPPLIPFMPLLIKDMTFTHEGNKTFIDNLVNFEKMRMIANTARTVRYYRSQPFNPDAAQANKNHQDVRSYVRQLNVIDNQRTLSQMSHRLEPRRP

Target	log2 fold change (saracatinib)	log2 fold change (sotrastaurin)	log2 fold change (alvocidib)	log2 fold change (Tubastatin A)	log2 fold change [1]	log2 fold change (defactinib)	log2 fold change (rucaparib)	log2 fold change [2]	log2 fold change (encorafenib)	log2 fold change [3]	log2 fold change [4]	log2 fold change (filanesib)	log2 fold change (zotarolimus)	log2 fold change (idasanutlin)	log2 fold change (alisertib)	log2 fold change [5]	log2 fold change (gefitinib)	log2 fold change [6]	log2 fold change (lapatinib)	log2 fold change (pictilisib)
RARS2 (UniProt Q5T160)	0.005	-0.101	-0.086	-0.056	-0.035	-0.064	0.003	-0.042	0.026	-0.003	0.009	-0.245 (active)	0.007	-0.071	-0.016	-0.028	-0.013	0.051	0.051	-0.031
RAPGEF4 (UniProt Q8WZA2)	0.045	-0.033	0.04	0.333	-0.114	-0.057	-0.063	0.083	0.059	-0.123	0.549	0.053	-0.078	0.021	-0.145			0.187		
SCO2 (UniProt O43819)	0.034	0.087	0.006	0.016	-0.042	0.017	0.087	-0.004	0.003	-0.124	-0.078	0.039	0.057	-0.099	-0.103	-0.097		0.117	0	-0.015
SGPL1 (UniProt O95470)	-0.014	0.03	0.04	-0.031	0.064	0.012	0.1	0.015	0.08	-0.157	-0.064	0.107	-0.011	0.051	-0.046	0.012	0.001	-0.115	0.04	-0.013
RRAGC (UniProt Q9HB90)	0.023	0.006	-0.013	-0.025	-0.014	-0.005	-0.058	-0.063	0.036	-0.005	-0.028	-0.095	-0.009	-0.065	-0.003	0.011	-0.01	0.057	-0.01	0.066
RNF167 (UniProt Q9H6Y7)	-0.03	0.064	0.055	-0.021	0.035	0.059		0.042		-0.006	-0.062	-0.032	-0.033	0.018	-0.014	-0.084	-0.013	0.016	0.024	-0.029
SEPTIN5 (UniProt G3XAH0)	0.045	0.023	-0.033	-0.038	0.042	-0.023		0.032		0.028		-0.044	0.045	0.027	0.003	0.011	-0.057	0.036	0.094	0.051
RRS1 (UniProt Q15050)	-0.079	-0.001	0.302	0.071	0.009	0.688	0.488	0.109	0.166	0.047	-0.111	0.593	0.033	0.262	-0.171	0.01	0.005	-0.169	0.137	-0.096
RNF2 (UniProt Q99496)	0.025	-0.105	-0.149	0.111	0.091	-0.029	-0.054	-0.059	0.003	0.1	-0.104	0.023	0	-0.01	-0.105	-0.04	0.106	0.039	0.011	0.099
